Only some compounds are listed: those with a hit (about 3.6% of all), similar ones and a draw of the others.
Sm TGR inh = qHTS Assay for the Inhibitors of Schistosoma Mansoni Peroxiredoxins; Schistosoma mansoni thioredoxin glutathione reductase (TGR), Q962Y6; purified TGR, DTNB reduction, TNB absorbance 405 nm; Potency, µM (series often up to 114 µM), without a hit: at the highest dose activity change, negative = inhibition, hits mostly inhibitors; 360,000 tested, 3% active; note: nearly all actives have a fitted effect of over 60% in size
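Kinetic colorimetric format: TGR-catalysed, NADPH-driven DTNB reduction monitored via TNB absorbance. Enzyme dispensed at 20 nM; compound exposure 15 min at room temperature before reaction start.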
AmpC inh no detg = qHTS Inhibitors of AmpC Beta-Lactamase (assay without detergent); AmpC nitrocefin hydrolysis, absorbance 480 nm, 0.0001% Triton; 330,000 tested, 0.52% active; P00811; Potency, µM (top dose mostly 57.1 µM), inactives show top-dose activity change, negative = inhibition, usual class: inhibitors;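 note: plate controls were no compound for no effect and no enzyme for full effect; nearly all actives have a fitted effect of over 20% in size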
Target sequence (P00811 whole entry, looked up): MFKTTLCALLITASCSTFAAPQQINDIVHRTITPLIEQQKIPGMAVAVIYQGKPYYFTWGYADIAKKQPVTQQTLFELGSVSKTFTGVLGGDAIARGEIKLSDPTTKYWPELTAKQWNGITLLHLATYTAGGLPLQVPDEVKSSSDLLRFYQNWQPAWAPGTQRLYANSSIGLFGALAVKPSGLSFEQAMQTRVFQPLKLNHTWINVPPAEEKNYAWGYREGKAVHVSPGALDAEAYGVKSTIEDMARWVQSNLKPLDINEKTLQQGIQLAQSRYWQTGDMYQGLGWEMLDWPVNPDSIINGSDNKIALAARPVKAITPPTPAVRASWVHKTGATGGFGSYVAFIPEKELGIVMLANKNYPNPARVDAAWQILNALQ
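AmpC (5.3 nM in the dispensed reagent) in 20 mM phosphate pH 7.0 with 0.01% (detergent screen) or 0.0001% Triton X-100 was preincubated with compounds for 15 min at room temperature. Nitrocefin was then added from an 800 uM solution, and hydrolysis was followed at 480 nm.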
AmpC inh detg = qHTS Inhibitors of AmpC Beta-Lactamase (assay with detergent); Potency, µM (doses to about 114 µM), inactives show at the highest dose activity change, negative = inhibition, usual class: inhibitors; AmpC hydrolysis of nitrocefin, absorbance 480 nm, 0.01% Triton; 370,000 tested, 0.041% active;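 note: 0% = no-compound wells and -100% = no-enzyme wells; nearly all actives have a fitted effect of over 25% in size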
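AmpC (5.3 nM in the dispensed reagent) in 20 mM phosphate pH 7.0 with 0.01% (detergent screen) or 0.0001% Triton X-100 was preincubated with compounds for 15 min at room temperature. Nitrocefin was then added from an 800 uM solution, and hydrolysis was followed at 480 nm.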
Giardia FBPA inh = qHTS Assay for Inhibitors of Fructose-1,6-bisphosphate Aldolase from Giardia Lamblia. A8B2U2. purified Giardia FBPA. Potency, µM (series often up to 59.6 µM), without a hit: at the top dose activity, negative = inhibition, most hits filed as inhibitors. 290,000 tested, 0.71% active; note: nearly all actives have a fitted effect of over 55% in size
Target sequence (A8B2U2 whole entry, looked up): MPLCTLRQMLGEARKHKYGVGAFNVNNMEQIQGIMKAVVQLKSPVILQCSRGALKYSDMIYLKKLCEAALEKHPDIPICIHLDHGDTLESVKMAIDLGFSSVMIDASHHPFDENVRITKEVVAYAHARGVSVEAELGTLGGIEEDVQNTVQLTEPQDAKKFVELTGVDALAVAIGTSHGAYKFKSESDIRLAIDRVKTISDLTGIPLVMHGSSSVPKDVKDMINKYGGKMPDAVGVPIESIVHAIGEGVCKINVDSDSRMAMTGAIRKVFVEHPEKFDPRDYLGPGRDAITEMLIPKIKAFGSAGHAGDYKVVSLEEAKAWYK
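Giardia FBPA (40 nM reagent) was preincubated 10 min at RT with compound (up to 57.5 uM final), then substrate plus GAPDH/TPI/NAD/arsenate coupling system with diaphorase/resazurin was added; resorufin fluorescence (525/598 nm) was read after 20 min.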
* marks the source's active call; other numbers are inactive results; [ ] = dose if it differs, or a comment. Calls come from the whole dose curve; as a rule, active = well fitted curve in the direction sought with a large enough effect; inconclusive = small, poorly fitted or top-dose-only effect, or another doubt; inactive = no such curve, though single readings can be large; an effect the other way counts as inactive or inconclusive. Unless noted, % is set by controls: 0 for no effect and ±100 for the full control effect; potency is the fitted concentration of half-maximal effect.

COc1ccc(C(=O)C(OC(=O)CNC(=O)c2ccco2)c2ccccc2)cc1 (stereo not given) was read as Sm TGR inh 17.8µM*, AmpC inh no detg -9.2% and AmpC inh detg -3.1%.
CCN1CCOC(=O)C1CC(=O)Nc1ccc(Br)cc1 (stereo not given) was read as Sm TGR inh 7.94µM* and AmpC inh detg -2.3%.
`CN(Cc1cnn(C)c1)C(=O)CC1C(=O)NCCN1Cc1cccc(Oc2ccccc2)c1` (stereo not given) gave Sm TGR inh 39.8µM*, AmpC inh no detg 109.8%, AmpC inh detg 0.7% and Giardia FBPA inh -11.8%.
CCN1C(=O)N/C(=C/c2ccc(Sc3ccc(C)cc3)o2)C1=O was read as Sm TGR inh inconclusive, AmpC inh no detg -30.8% and AmpC inh detg -3.5%.
Nc1c(N(Cc2ccco2)C(=O)c2cccc(Cl)c2)c(=O)[nH]c(=O)n1Cc1ccccc1 was read as Sm TGR inh 39.8µM*, AmpC inh no detg -27.5% and AmpC inh detg -4.6%.
Screening CN(C)c1nc(N)nc(Nc2ccccc2C#N)n1 returned Sm TGR inh -0.4%, AmpC inh no detg 0.199µM*, AmpC inh detg 0.2% and Giardia FBPA inh 0.1%.
Screening COc1ccc(C(C)=O)cc1COC(=O)c1ccc2c(c1)OCO2 returned Sm TGR inh inconclusive, AmpC inh no detg -24.5%, AmpC inh detg -11.0% and Giardia FBPA inh -0.1%.
Oc1ccccc1C1Nc2cccc3cccc(c23)N1 was read as Sm TGR inh 17.8µM*, AmpC inh no detg -36.0%, AmpC inh detg 8.8% and Giardia FBPA inh -29.6%.
Screening CCn1cc(S(=O)(=O)c2ccc(C)cc2)[nH]c1=O returned Sm TGR inh 6.2%, AmpC inh no detg -20.7%, AmpC inh detg -3.7% and Giardia FBPA inh 0.9%.
O/C=c1\ccc2cccc3nc(C(F)(F)F)nc1c23 was read as Sm TGR inh 3.16µM*, AmpC inh no detg 12.6µM*, AmpC inh detg 1.2% and Giardia FBPA inh inconclusive.
Screening COc1cc(OC)c2c(c1C(CCN1CCN(c3ccccc3)CC1)c1ccc(N(C)C)cc1)OC(=O)CC2c1ccc(N(C)C)cc1 (stereo not given) returned Giardia FBPA inh 3.9%.
Screening COc1cc2cc(CCCOC(=O)c3cccc(Br)c3)oc(=O)c2cc1OC returned Sm TGR inh inconclusive, AmpC inh no detg 68.0% and AmpC inh detg -3.4%.
For O=C(O)/C=C/c1cn(-c2ccccc2)nc1-c1cc2ccccc2oc1=O the results were Sm TGR inh -11.4%, AmpC inh no detg -19.3%, AmpC inh detg 1.6% and Giardia FBPA inh 6.5%.
`CC(=O)NC(c1ccco1)c1cc(Cl)c2ccc(N3CCCCC3)nc2c1O` (stereo not given) gave Sm TGR inh 10µM*, AmpC inh no detg -10.9% and AmpC inh detg -0.3%.
CC1CCN(C(=O)CSc2ccc(-c3ccccc3)nn2)CC1 was read as Sm TGR inh 20µM*, AmpC inh no detg 0.7%, AmpC inh detg -8.2% and Giardia FBPA inh 5.7%.
For CCCCOC(=O)c1[nH]c2c(c1C)C(=O)CC(c1cc(OC)c(OC)c(OC)c1)C2 (stereo not given) the results were Sm TGR inh 3.2%, AmpC inh no detg 31.6µM*, AmpC inh detg inconclusive and Giardia FBPA inh 1.4%.
COc1ccccc1N1CCN(CCCC(=O)c2ccc(F)cc2)CC1 was read as Sm TGR inh -1.3%, AmpC inh no detg 2.7%, AmpC inh detg -7.4% and Giardia FBPA inh 6.7%.
For c1ccc2c(Nc3nnc(-c4ccncc4)s3)cccc2c1 the results were Sm TGR inh 0.8%, AmpC inh no detg 10µM*, AmpC inh detg -3.3% and Giardia FBPA inh -5.7%.
Screening COc1cc(CNc2cccc(F)c2)cc(Br)c1O returned Sm TGR inh 12.6µM*, AmpC inh no detg -28.1%, AmpC inh detg -4.8% and Giardia FBPA inh -8.0%.
CCC(SC1=NCCS1)C(=O)Nc1nnc(-c2ccccc2OC)s1 (stereo not given) was read as Sm TGR inh 5.8%, AmpC inh no detg 10µM*, AmpC inh detg 0.7% and Giardia FBPA inh -11.1%.
COC(=O)c1c(C)oc2ccc(N(C(=O)c3ccncc3)S(=O)(=O)c3ccc(C)cc3)cc12 was read as Sm TGR inh 26.8%, AmpC inh no detg 86.3%, AmpC inh detg inconclusive and Giardia FBPA inh -9.9%.
O=C(NCc1ccco1)c1cccc(S(=O)(=O)N2CCCCC2)c1 was read as Sm TGR inh 25.1µM*, AmpC inh no detg -24.5%, AmpC inh detg -9.6% and Giardia FBPA inh -1.3%.
`CCOC(=O)N1CCC(NC(=O)CS(=O)Cc2nc(-c3ccc(C)cc3)oc2C)CC1` (stereo not given) gave Sm TGR inh 44.7µM*, AmpC inh no detg 35.4% and AmpC inh detg 3.9%.
Cc1ccc(NC2CCCN(C(=O)c3ccc(F)cc3)C2)cc1C (stereo not given) was read as Sm TGR inh 2.1%, AmpC inh no detg 46.0% and AmpC inh detg -7.2%.
Screening CC(C)CO/N=C1/C[C@@H](O)[C@@H](O)[C@@H]2[C@@H]3C(=O)N(Cc4ccccc4)C(=O)[C@H]3CC[C@@H]12 returned Giardia FBPA inh -0.7%[12.9 µM].
For COc1ccc(CN2C(=O)NC(=O)/C(=C\c3cc(OC)c(OC)c(OC)c3)C2=O)cc1 the results were Sm TGR inh 12.6µM*, AmpC inh no detg -13.4%, AmpC inh detg inconclusive and Giardia FBPA inh 2.7%.
`CC(C)OC(=O)c1nn2c(C(F)(F)F)cc(-c3ccc(Br)o3)nc2c1Br` gave Sm TGR inh 20µM*, AmpC inh no detg -22.8%, AmpC inh detg inconclusive and Giardia FBPA inh 4.0%.
Screening N#C/C(=C\c1ccc(N2CCOCC2)o1)c1ccccc1 returned Sm TGR inh 1.12µM*, AmpC inh no detg 8.0%, AmpC inh detg 4.2% and Giardia FBPA inh inconclusive.
`O=c1[nH]c(SCc2c(F)cccc2Cl)nc2c1CCC2` gave Sm TGR inh -3.7% and AmpC inh detg 22.7%.
`CN1C(=O)N(C)C2(c3ccccc3)NC(=O)NC12c1ccccc1` (stereo not given) gave Sm TGR inh -22.6%, AmpC inh no detg -3.8%, AmpC inh detg inconclusive and Giardia FBPA inh 1.7%.
COc1ccccc1OCc1nc(-c2cccc(C)c2)no1 was read as Sm TGR inh 5.4% and AmpC inh detg 29.0%.
Screening COc1ccc(Cn2c(CCC(=O)Nc3cccc(Cl)c3)nc3cccnc32)cc1 returned Sm TGR inh -0.1% and AmpC inh detg -9.9%.
`COc1ccccc1CNC(=O)C(=O)Nc1nccs1` gave Sm TGR inh 44.7µM*, AmpC inh no detg 51.3%, AmpC inh detg 1.0% and Giardia FBPA inh 1.9%.
`CCOc1ccc(C2C(C(=O)c3ccc(C)o3)=C(O)C(=O)N2CCCN(CC)CC)cc1` (stereo not given) gave Sm TGR inh 35.5µM*, AmpC inh no detg -5.9%, AmpC inh detg -4.0% and Giardia FBPA inh -1.3%.
For COc1ccc(C2NC(c3ccc(OC)cc3OC)C(C)C(=O)C2C)c(OC)c1 (stereo not given) the results were Sm TGR inh -3.0%, AmpC inh no detg -0.8%[11.4 µM], AmpC inh detg -11.1% and Giardia FBPA inh inconclusive.
